Experimental data published in the supplement of paper PMC11417369.
In all, about 25,000 sequences were measured (“ln(normalized median fluorescence intensity)”: median about 9.7, highest 2% from about 11 on). The list comes from a sample in which the highest values are over-represented; it also holds similar and randomly drawn sequences.

system: PfAP2-HC AP2 domain (GST-tagged); assay: gcPBM binding intensity (ln(normalized median fluorescence intensity)); higher = stronger DNA binding
Procedure, shortened: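 GST-fused DNA-binding domains of P. falciparum, expressed in E. coli, were applied at about 25 μg on average for 1 h to an Agilent 4 × 180k array of primer-extended double-stranded 36-bp intergenic genomic probes and negative controls. Binding intensity is the highest Masliner-normalised natural-log median intensity across replicate spots of either probe orientation, measured with Alexa488 anti-GST antibody and a 488 nm scan.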

Sequence	gcPBM binding intensity (ln)
TATATAGCTAAAAACACACAAATATGTACACATAAA [CACACA_site7665]	9.88
GTACCTATTTCATACACACACACACGCAAACAAACA [CACACA_site6590]	11.1
TATATTATTTATTAGACACACATTATTAATATATTT [CACACA_site1078]	9.79
ATTTATTTATATTTAGTGCAATACTATTTTTAAATA [GTGCAC_site9886]	9.48
TACATACATACATACACACACACATCTATATTTATA [CACACA_site6171]	10.6
TTTTTTTCTTTTCAAACACACAATTGGTATATATTA [CACACA_site3320]	9.81
TATATAAATAGACACACACACATATAAATATAAATA [CACACA_site6503]	10.4
AATATTTATAAATTTACACACACACCCGTGAACATA [CACACA_site1910]	10.2
AATAAATATATATTCACACACAAACATATATATATA [CACACA_site4023]	10
TTTTCTAAATATTATAGTACTCTTAATAATATTAAC [XGTACX_site4222]	9.34
TATATTAATAGACACACACACATATTTATATTTATA [CACACA_site6859]	11.1
TACACGCATAAACACACACACACACCCATATATATA [CACACA_site8114]	11.3
AAAATATATTAAGGCACACACATACATATATATATA [CACACA_site3723]	10.7
GTTATAAATAAATATACACACATATATAAAATACAT [CACACA_site7146]	9.97
ATAAGAAAAGGACACACACACAAAAAAAAAAAAAAA [CACACA_site7351]	11.1
TGTACAAATATGTTGAAAATAAAATTTCAATATATT [XGTACX_negctrl_site13]	9.32
AATATATACACATGCGCACACACAAGTGGGAAATTT [CACACA_site8527]	10.2
AATATAAAAATGTTTACACACACACGGAAATATATT [CACACA_site7226]	10.3
GTATAATAGAAACACACACACACACCCAAAAAAAAA [CACACA_site2010]	10.7
TTATACTAAATGAACACACACACATCTATATTTATA [CACACA_site6199]	10.3
TCATACTGTATATTTTGTACTTATATATATATTATA [XGTACX_site6136]	10
ATAAATAAAGGACACACACACACACTAATAAAAAAA [CACACA_site8840]	11.4
ATATATTTATATATATGTACATATTATGTTAAGAAA [XGTACX_site1111]	9.69
TCACAAATGTATTATACACACAAGTTTTCTTTAATA [CACACA_site4107]	9.71

Sequence	gcPBM binding intensity (ln)
ATAAATAATATAAATACACACTAAAAAAAATATATA [CACACA_site4456]	9.88
TTTATTTATATAATTACACACATATATACACAAATG [CACACA_site8903]	9.79
TCATTTCACAGACACACACACACAATATATTTCCTT [CACACA_site9295]	10.8
TTTGTTTGTAAAATGTTGCACTTTCTTTTGCTGATA	9.66
TAAGAAATAAATAGTACACACATAGACACACGCACA [CACACA_site6821]	10.7
AGCATATTATCATATTGTACATATTATAATATATAT [XGTACX_site3907]	9.69
TTATTGTAAATATATGCATGTGCAAAATGAAAAAAA [TGCATGCA_site399]	9.69
TGTATCCATATTTGTTCACACACACCCATATTTATA [CACACA_site9190]	10.4
GACACCCATAAATATACACACGCACAACACAAAATA [CACACA_site8944]	9.98
TAATTTTTTTTAAACACACACATTACATTCAAAAAT [CACACA_site127]	10.1
TATATCAAAATACATACACACATTTGTATATACATT [CACACA_site2696]	10
TATAAAAATAGGATTTGTACATATAAAAAAGGAAAA [XGTACX_site8678]	9.73
ATACATCAAGGACACACACACACACGCACACGCACA [CACACA_site6310]	10.7
TAAATATATGCATATACACACAACAAAAAAATATAT [CACACA_site2341]	10.1
AACATATTAATGTACACACACCCACGCACAAACAAA [CACACA_site7320]	10.4
TTTTTGTTACCTATTGTGCACTTCATATAAATTAAA	9.74
CATAAATTAAAACACACACACACAAAAAAAAAAAAA [CACACA_site2262]	11.6
TCAATAAAAAAAAACGCACACACAAATATATTCCAT [CACACA_site1223]	11
ATTACTAAAAAATATAAACACACATATATTTTACAT [CACACA_site8633]	9.88
TATAAATATACACCCACACACATATATAAATAAATA [CACACA_site7717]	10.8
ATAAAGAAACATATATGTACTTATATATATATATAT [XGTACX_site5625]	9.69
AAAAATAAAGGATATACACACTAATTATATATATAT [CACACA_site5550]	9.91
AAAAAACAGACATACACACACACACCCATATATATA [CACACA_site3392]	10.8
TAACAATATCTAGATACACACACATATCTCTCAATC [CACACA_site8122]	10.4

Sequence	gcPBM binding intensity (ln)
ATTTTATATACACTTTGTACTTATTTTATTCTTCTT [XGTACX_site4200]	9.93
TACAAACAGACATATACACACAAAAAAAAAATAAAA [CACACA_site2562]	9.89
TATACACCCGGACACACACACATATATATATATATA [CACACA_site5030]	10.3
AAAAAAAACACGCGCACACACACACCCACAGACACA [CACACA_site5253]	10.7
TAGAAGCATTGACACACACACATACATACACATACA [CACACA_site6802]	11.2
TTACGAATAAAACAGTGTACATTGAATTTCTATGAG [XGTACX_site4771]	9.51
AAAAAAAAAAGACACACACACACACGCATATACATA [CACACA_site7289]	10.7
TTATTAAGTAAATCACATTTAATTTTTTTTTTTTTT [CACACA_negctrl_site1280]	9.27
AAAATTTATGGAAGGTGTACTGTTAATTATGTATAT [XGTACX_site6446]	9.74
ATAATACCCAAGCACACACACACACCGATATATATA [CACACA_site8344]	11.3
GTTTTCATCCAAAAAAGTACATTTATTTTTATACGA [XGTACX_site1039]	9.39
AGTATACATATATATACACACACATATATATATATA [CACACA_site7883]	9.87
AAATTACAAATACAAACACACAAATGTTTTTCATTC [CACACA_site3552]	9.77
AAAATACACGCATACACACACACACCGACACATATA [CACACA_site4523]	10.7
ATAAAACAAAGACACACACACATACACAAAAAAAAA [CACACA_site7752]	10.5
AGCACGCACAGACACACACACATATTTATATTTATA [CACACA_site6291]	10.3
TTTATTTATTAATACACACACACACCCCCACAAAAT [CACACA_site240]	11.4
AGTAAGAGGCATTAAGCATGCATATTATTATAAGCA [TGCATGCA_site237]	9.85
GATATGTTTTCCTAGGTTCATGATGATAGGTAGTTT [XGTACX_negctrl_site217]	9.83
CACAAACAAAAACACACACACACACCCACAAAAATG [CACACA_site2429]	11
AAGAAAATTAACCCATGTACTTATGTAGATAGCAAG [XGTACX_site1049]	9.87
CAAGCACCCAGACACACACACACACCCACACCCACA [CACACA_site369]	11.2
ATGCATAAAAGAAATACACACATAAATATATAAATA [CACACA_site2163]	9.99
CACGCATACGGACACACACACACACCGATATATATA [CACACA_site4521]	11

Sequence	gcPBM binding intensity (ln)
ATAAAAAAGAAACAAACACACATACATACAAACAAA [CACACA_site4256]	10.3
AAAAAAAACAGACACACACACATACAAAATATATAT [CACACA_site1449]	10.7
TGTTTCTAAGAATTTACACACAAAATATTTCTACAT [CACACA_site7846]	9.9
ATAAATATGGAGCACACACACATAAACATACATATA [CACACA_site421]	11.1
CATACATACAAACACACACACATATATATATATATA [CACACA_site43]	10.2
AATATCTAAATAAAGTGTACTTACCTTATTAATTAT [XGTACX_site2276]	9.64
AGCACAGACGGACACACACACACACCCACAGACACA [CACACA_site4358]	11.4
AAGTAAAAAAATAGCACACACACAAAAACACCCACA [CACACA_site1291]	10.8
ATAATCCTGAAACACACACACACACCCATAAATAAA [CACACA_site481]	11.1
CACATACACATACACATACACACGCATAGAAACATA [CACACA_site2136]	10.5
ATCATTTGCATACGCACACACACATAAAAAGAAAAA [CACACA_site355]	10.9
AATCGTGTTCTGAATACACACTAATACAAATTTGTA [CACACA_site6058]	9.75
AAATTGAGACAACAGGTGCATATAAATATACAGTGT [GTGCAC_site9634]	9.79
GTTATAGAAGCATTCACACACACACGGACATACACA [CACACA_site6801]	10.7
TATAACTTTTTTAATACACACAAATATTTATTTATA [CACACA_site7425]	9.61
ATATTTGTAATTATTAAACACACACTAATTATATAT [CACACA_site8803]	9.9
TGCTATTTTTTCCTTTTTTTGTATCACAATCATATA [CACACA_negctrl_site1576]	9.74
AAAACAAAAGAATTCACACATATATATATATATATA [CACACA_site4777]	10.2
TTTTTTTTTTTTTTTGCACACACATTGAATTATTAT [CACACA_site198]	9.96
GTTTGATTAAACTTGACACACATATATATAAATATA [CACACA_site1784]	9.65
ATATATATATATATGTGTACATATAAGATAGAAGAA [XGTACX_site3198]	10.2
TTGTTAGAGTATATTGAAAGGATAACCTTTTTTTAT [XGTACX_negctrl_site122]	9.43
TTAAATAAAAAAATAACACACATATAAATCTATATG [CACACA_site7482]	9.75
TAAATAAATTTATACACACACACACCCATATATATA [CACACA_site849]	10.9
